uPA surface inh = cell surface uPA generation inhibition; cell surface uPA generation assay, qHTS; AID 540303; hit rate 0.31% among 330,000; Potency, µM (top dose mostly 38.3 µM), for inactives: top-dose activity change, negative = inhibition, usual class: inhibitors; active = well fitted inhibition curve with a large enough effect; inconclusive = small, poorly fitted or top-dose-only effect; inactive = no such curve, though single readings can be large or run the other way; tested in mouse RAW 264.7 cells; also: potency is read from the fitted curve at half-maximal effect; % is scaled to controls: 0 for no effect and ±100 for the full control effect; nearly all actives have a fitted effect of over 55% in size
TSG101-PTAP inh = blocks PTAP/TSG101 interaction to inhibit HIV-1 budding | Potency, µM (titrated, usually from 115 µM), inactives show top-dose activity change, negative = inhibition, most hits filed as inhibitors | Fluorescence polarization, FITC-PTAP peptide / Tsg101 binding | Q99816 | 340,000 tested, under 10 active; active = well fitted inhibition curve with a large enough effect in the main read-out, with a control signal flat, not every such curve was filed as active; inconclusive = small, poorly fitted or top-dose-only effect, or effect the other way, or a change in a side signal; inactive = no such curve, though single readings can be large or run the other way; also: potency is read from the fitted curve at half-maximal effect; % of control where 0% means no effect
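Compounds were pin-transferred onto Tsg101 binding domain (10 uM final) in HEPES pH 7.5 buffer, then FITC-PTAP peptide was added at 50 nM final. After 20 min at RT, polarization reported peptide displacement across a qHTS concentration series.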
VDR inh = blocks the human vitamin D receptor; P11473; VDR-SRC2-3 peptide fluorescence polarization, 2 h; Potency, µM, for inactives: max response, negative = inhibition, usual class: inhibitors; hit rate 0.93% among 400,000; AID 504847; also: potency is read from the fitted curve at half-maximal effect; % is scaled to controls: 0 for no effect and ±100 for the full control effect
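After 23 nl compound addition and a short centrifugation, plates sat for 2 hours at ambient temperature; polarization of fluorescence then indicated loss of VDR binding to peptide SRC2-3.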
TSHR antag = human thyrotropin receptor antagonism | P16473 | TSHR-expressing cells, TSH-stimulated cAMP HTRF, 2 h; stronger effect = lower value | activity change, negative = inhibition, % at 11.5 µM | hit rate 0.2% among 330,000;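 active = activity change below a set negative limit, meaning inhibition stronger than a set level, cut at about -70% in these data; inconclusive = activity change between two set negative limits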; also: % is scaled to controls: 0 for no effect and ±100 for the full control effect
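Inhibition of cAMP made by TSHR-expressing cells under TSH stimulation (4nM final, EC80; 2 h, 37 deg C) is quantified with a one-step lysis HTRF kit, anti-cAMP cryptate versus cAMP-d2.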
PLK1 PBD block = inhibitors of human PLK1 polo-box domain binding | Plk1 PBD binding of FITC phosphopeptide, fluorescence polarization | hit rate 2.8% among 360,000 | Potency, µM, without a hit: max response, negative = inhibition, most hits filed as inhibitors | P53350; also: potency is read from the fitted curve at half-maximal effect; series mostly up to about 57 µM; % is scaled to controls: 0 for no effect and ±100 for the full control effect; nearly all actives have a fitted effect of over 65% in size
Target sequence (P53350 whole entry, looked up, the tested form may be a part): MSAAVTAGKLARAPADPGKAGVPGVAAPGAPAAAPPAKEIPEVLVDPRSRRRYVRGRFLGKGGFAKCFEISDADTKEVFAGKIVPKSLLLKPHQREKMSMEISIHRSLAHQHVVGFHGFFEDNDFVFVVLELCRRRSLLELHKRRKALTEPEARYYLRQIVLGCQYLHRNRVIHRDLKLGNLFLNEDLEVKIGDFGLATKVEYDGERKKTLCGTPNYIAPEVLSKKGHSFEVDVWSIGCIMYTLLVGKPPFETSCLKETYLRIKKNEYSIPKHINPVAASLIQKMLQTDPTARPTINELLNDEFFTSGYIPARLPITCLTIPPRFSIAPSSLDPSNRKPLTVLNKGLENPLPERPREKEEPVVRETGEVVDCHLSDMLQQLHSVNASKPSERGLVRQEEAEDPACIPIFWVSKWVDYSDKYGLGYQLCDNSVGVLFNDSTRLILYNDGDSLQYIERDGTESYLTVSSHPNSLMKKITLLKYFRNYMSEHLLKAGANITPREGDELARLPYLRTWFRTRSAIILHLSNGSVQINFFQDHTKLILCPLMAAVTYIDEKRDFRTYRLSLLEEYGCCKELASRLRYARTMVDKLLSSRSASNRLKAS
An asterisk follows results filed as active; ? = inconclusive; . = not tested or not shown; ! = not confirmed by another sample. A selection: hits, their analogues and other compounds. The true share with any hit is near 3.1%. Unless noted, calls follow the shape of the dose curve; as a rule, active = well fitted curve in the direction sought with a large enough effect; inconclusive = small, poorly fitted or top-dose-only effect, or another doubt; inactive = no such curve, though single readings can be large; an effect the other way counts as inactive or inconclusive.

SMILES	uPA surface inh	TSG101-PTAP inh	VDR inh	TSHR antag	PLK1 PBD block
Cc1ccc2cccc(OC(=O)N(C)c3ccccc3)c2n1	7%	-3%	-10%	-13	1%
O=[N+]([O-])c1ccc(NCc2ccccc2)c2nonc12	-2%	?	-7%	-1	0.84µM*
CC(C)C[C@H]1C(=O)N2CCC[C@H]2[C@]2(O)O[C@](NC(=O)C3C=C4c5cccc6[nH]c(Br)c(c56)C[C@H]4N(C)C3)(C(C)C)C(=O)N12 (some centres undefined)	-12%	0%	-2%	.	-7%
COc1cccc(-n2c(O)c(C=Nc3c(C)n(C)n(-c4ccccc4)c3=O)c(=O)[nH]c2=O)c1	2%	1%	-15%	7	3%
CCC/C=C/C=C/C(=O)OC1/C(=C/C(=O)OC)CC2CC(C(C)O)OC(=O)CC(O)CC3CC(OC(C)=O)C(C)(C)C(O)(CC4C/C(=C/C(=O)OC)CC(/C=C\C(C)(C)C1(O)O2)O4)O3 (centres undefined)	.	.	-1%	.	.
O=C1N[C@@H](Cc2c[nH]c3ccccc23)COC(=O)[C@@H](Cc2ccc(F)cc2)CC/C=C/C[C@@H]1CC(=O)N(CCO)Cc1ccccc1	?	2%	-3%	-19	-13%
FC(F)(F)c1ccc2c(c1)N(CCCN1CCN(CCCl)CC1)c1ccccc1S2	1%	-8%	-2%	-3	-6%
Cc1cc2c(C(F)(F)F)cc(=O)oc2c2c1NCCC2	-2%	?	-1%	25	5%
O=[N+]([O-])c1ccc(N2CCCCCC2)c2nonc12	-8%	?	0%	34	-17%
O=C(NCc1cccs1)c1cc(C2CC2)on1	?	-3%	-14%	1	-5%
CC12C=CC(=O)C=C1CCC1C2=CCC2(C)C1CC[C@@H]2C(=O)CN1CCN(c2cc(N3CCCC3)nc(N3CCCC3)n2)CC1 (some centres undefined)	.	.	3.2µM*	.	.
OC[C@@H]1[C@@H](O)[C@H](O)[C@H]2[C@@H](O)CCN21	.	.	-2%	.	.
C=CCN1C(=O)NC(=O)/C(=C/c2cccn2C)C1=O	-13%	-1%	9%	4	30µM*
CCCN1CCc2cc(O)cc3c2[C@H]1Cc1ccc(O)c(O)c1-3	-29%	-4%	5µM*!	-16	-24%
CCN(CC)C(=O)c1ccc2c(c1)C1C(Cl)C(Sc3ccccc3[N+](=O)[O-])CC1C(C(=O)O)N2 (centres undefined)	5%	-19%	2%	-9	6.7µM*
O=C1C=C2C(=CCOC2O)O1 (centres undefined)	.	.	13µM*	.	.
ClC1=C(Cl)C(Cl)(C2(Cl)C(Cl)=C(Cl)C(Cl)=C2Cl)C(Cl)=C1Cl	.	.	3.2µM*	.	.
COc1cc(/C=N/NP(=S)(c2ccccc2)c2ccccc2)ccc1O	3%	1%	-7%	-6	?
CC[C@H]1CN2CC[C@@H]1C[C@H]2[C@@H](O)c1ccnc2ccc(OC)cc12	.	.	11%	.	.
CCOC(=O)[C@]12Cc3cc(C)ccc3[C@H]1N(C)C(=O)c1cc(OC)ccc12	.	.	.	.	6.7µM*
Cc1ccc2c(c1Cl)NC(C(=O)O)C1CC(Sc3ccccc3[N+](=O)[O-])C(Cl)C21 (centres undefined)	11%	-6%	1%	-8	27µM*
CCCn1c(=O)n(C)c(=O)c2c(SCC(=O)NC34CC5CC(CC(C5)C3)C4)nc(CC(C)C)nc21	-1%	-5%	-8%	-1	30µM*
COc1ccc2c(c1)C[C@]1(C)c3ccccc3C(=O)N(Cc3ccccc3)[C@H]21	?	-1%	-10%	.	-1%
O=NN1CCCC1c1cccnc1 (centres undefined)	.	.	11%	.	.
CCC12CN3CC(CC)(CN(C1)C3c1ccccn1)C2=O (centres undefined)	.	.	12%	.	.
SMILES	uPA surface inh	TSG101-PTAP inh	VDR inh	TSHR antag	PLK1 PBD block
Cc1cccc(-n2c(O)c(/C=C3/C(c4ccccc4)=Nc4ccccc43)c(=O)[nH]c2=O)c1	?	-6%	89µM*	11	13µM*
CCOC(=O)c1ccccc1C(=O)OCC	-10%	-20%	-9%	.	-19%
CCOC(=O)c1ccsc1NC(=O)CCS(=O)(=O)c1ccccc1	?	0%	-13%	-21	-1%
CCOC(=O)c1ccc(-[n+]2c(-c3ccccc3)cc(-c3ccccc3)cc2-c2ccccc2)cc1	?	-3%	-12%	-22	-17%
C[C@]12CCC3C(C=CC4=CC(=O)CC[C@]43C)C1CC[C@]2(O)CCC(=O)O (some centres undefined)	.	.	-12%	.	.
CC1CCCCN1C(=O)Cn1cc(C=C2C(=O)N(C)C(=O)N(C)C2=O)c2ccccc21 (centres undefined)	3%	-3%	-9%	0	17µM*
C=CCN1C(=O)NC(=O)/C(=C/c2ccc(N(C)C)c(Br)c2)C1=O	2%	-3%	79µM*	1	6.7µM*
C[C@H]1O[C@@H](OC2CC[C@]3(C=O)[C@H]4CC[C@]5(C)[C@@H](C6=CC(=O)OC6)CC[C@]5(O)[C@@H]4CC[C@]3(O)C2)CC2OC(C)(C)OC21 (some centres undefined)	6%	-2%	-8%	-74*	-4%
CN(CCOc1ccc(C=C2C(=O)NC(=O)NC2=O)cc1)c1ccccn1	-7%	-4%	?	-12	3µM*
Cc1ccc(N2C(=O)NC(=O)/C(=C/C=C/c3ccco3)C2=O)cc1	-14%	0%	25µM*	-8	?
Cn1c(O)c(C(=N)COc2ccccc2)c(=O)n(C)c1=O	.	-8%	18%	6	-5%
O=C(c1ccccc1)c1ccccc1N=Cc1c(O)[nH]c(=O)[nH]c1=O	-4%	-1%	1%	5	-2%
CC1OC(O[C@@H]2C(O)CC(O[C@@H]3C(O)C[C@@H](OC4CC[C@]5(C)[C@H](CC[C@H]6[C@@H]5CC[C@]5(C)C(C7=CC(=O)OC7)C(O)C[C@@]65O)C4)OC3C)OC2C)CC(O)C1O (some centres undefined)	.	.	-2%	.	.
O=C1OC(c2cc(I)c(O)c(I)c2)(c2cc(I)c(O)c(I)c2)c2ccccc21	.	.	20µM*	.	.
CCOP(=S)(OCC)O/N=C(\C#N)c1ccccc1Cl	.	.	22µM*	.	.
CCCCC/C=C\C/C=C\C/C=C\C/C=C\CCCC(=O)N[C@H](C)CO	.	.	35µM*!	.	.
COc1cccc2c1C13CC[N+]4(CC5CC5)CO[C@]1(CCC(=O)C3)C4C2	.	.	10%	.	.
COP(=S)(OC)Oc1ccc(Sc2ccc(OP(=S)(OC)OC)cc2)cc1	18%	0%	50µM*	.	?
O=C(CN1C(=O)S/C(=C\C=C\c2ccccc2)C1=O)Nc1ccccc1C(=O)O	-16%	-4%	79µM*	-1	19µM*
COc1cc(OC)c(/C=C2\C(=O)Nc3ccccc32)c(OC)c1	7.9µM*	-2%	-10%	-5	-14%

Screening data from PubChem.
